Structures are written as SMILES. The panel holds about 83,000 compounds, 20% with a hit somewhere; the sample as a whole holds those more often.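 The test compound was applied at a single concentration to cells in 96-well plates for 48 hours, and percent growth was recorded.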 Unmarked numbers belong to inactive results. The source made the active and inactive calls. The calls were made as follows: active = growth percent below 10; inactive = the rest.

Holding throughout (test): NCI-60 one-dose screen, 48 h (100 = growth as untreated, 0 = no growth, -100 = all killed)
Conditions in all cases: 10 µM unless noted

Assay [1] has as its system HCT-15 colon.
For assay [2], the system named is HT29 colon.
In assay [3] the test system is SNB-75 CNS.
In assay [4] the test system is SNB-19 CNS.
In assay [5] the test system is PC-3 prostate.
In assay [6] the test system is SK-MEL-5 melanoma.
Assay [7] deals with UACC-62 melanoma.
Assay [8] relates to LOX IMVI melanoma.
The test system of assay [9] is SK-MEL-28 melanoma.
Assay [10] has as its system SK-MEL-2 melanoma.
Assay [11] relates to EKVX NSCLC.
Assay [12] has as its system SN12C renal.
Assay [13] deals with UO-31 renal.
Assay [14] has as its system TK-10 renal.
Assay [15] has as its system ACHN renal.
For assay [16], the system named is CAKI-1 renal.
Assay [17] relates to A498 renal.
Assay [18] concerns CCRF-CEM leukemia.
For assay [19], the system named is MOLT-4 leukemia.
Assay [20] deals with U251 CNS.

Take `CCC(CC)N1C(=O)/C(=c2\sc3n(c2=O)NC2C(N=3)N(CC)C(=O)N2CC)c2ccccc21` (configuration not stated): the growth was 34.5% in assay [1]; 44.7% in assay [2]; 67.9% in [3]; 71.4% in assay [4]; 43.9% in assay [5]; 55.6% in assay [6]. Besides, the growth was 39.9% in assay [7]; 39.3% in [8]; 57% in assay [9]; 101% in assay [10]; 59.6% in assay [11]; 56% in assay [12]. Further, the growth is 54.4% in assay [13]; 127% in assay [14]; 50.4% in assay [15]; 50.8% in assay [16]; 52.3% in assay [17]; 55.3% in assay [18]. For the same compound, in [19], the growth is 59.8%.

For `N#Cc1c(-c2cccs2)cc(-c2cnccn2)nc1SCC(=O)c1ccc(F)cc1`, the growth in assay [1] is 100%; in assay [2] it was 105%; in [3], 58.5%; in assay [4], 97.7%; in [5], 87.2%; in assay [6] it was 96.4%. Moreover, the growth in assay [7] is 81.1%; in [8], 85.4%; in assay [9], 100%; in [10], 102%; in [11], 58.9%; in assay [12] it was 80.3%. Moreover, the growth in assay [13] was 54.7%; in [14] it was 89.3%; in assay [15] it was 92.2%; in assay [16] it was 59.7%; in [17], 8.83% (active); in [18] it was 94.5%. The growth in assay [19] is 92.7%.

Consider `CCO/C=N/C1=C(C#N)C(c2ccc(F)cc2)c2sc3c(CC)cccc3c2O1` (configuration not stated), for which the growth was 12.6% in [1]; 10.1% in assay [2]; 21.4% in [4]; 21.4% in [20]; 13.6% in assay [5]; 26.6% in assay [6]. For the same compound, the growth in assay [7] was 16.1%; in assay [8], 14.7%; in [9] it was 61%; in [10], 42.7%; in assay [11], 49%; in assay [12], 22.9%. Further, the growth in assay [13] is 32.2%; in assay [14], 63.9%; in assay [15], 28.4%; in [16], 36.4%; in [17] it was -3.45% (active); in assay [18], 13.1%. The growth in assay [19] was 19.8%.

As for `CS(=O)(=O)c1ccc(-c2nn(-c3ccccc3)cc2/C=N/NC(=O)c2nc(N)n[nH]2)cc1`, the growth in [1] was 88.9%; in assay [2] it was 101%; in assay [3], 103%; in assay [4], 101%; in [5], 100%; in assay [6], 98.6%. Besides, the growth in [7] was 90.8%; in [8] it was 84.7%; in [9], 108%; in [10] it was 108%; in [11], 90.3%; in assay [12], 94.7%. Besides, the growth in assay [13] was 96.8%; in assay [14] it was 110%; in assay [15] it was 93.7%; in assay [16], 96.6%; in assay [17], 101%; in [18], 43.7%. Further, the growth in assay [19] was 67.1%.

With `Nc1nc(-c2cccc([N+](=O)[O-])c2)c(N=Nc2ccc(Br)cc2)s1`, the growth is 0.133% (active) in assay [1]; 30.1% in assay [2]; -27.9% (active) in assay [3]; 29.9% in assay [4]; 2.83% (active) in assay [5]; -38.5% (active) in assay [6]. In addition, the growth in assay [7] is -37.8% (active); in [8] it was -84% (active); in assay [9], 4.69% (active); in [11], 8.7% (active); in [12], -26.8% (active); in [13], -80.3% (active). Moreover, the growth in [14] is -96.2% (active); in assay [15], -96.7% (active); in [16], -87.9% (active); in assay [18] it was 31.9%; in assay [19], 29.5%.

`COc1ccccc1-n1cc(C#N)c(N)c1C(=O)c1ccc(C)cc1`: the growth in assay [1] was 47.1%; in assay [2], 73.7%; in assay [3], 82%; in assay [4], 77.1%; in assay [5], 74.5%; in assay [6] it was 92%. Also, the growth is 22.2% in [7]; 80.1% in assay [8]; 73.9% in [9]; 79.1% in assay [10]; 89.1% in [11]; 91.1% in [12]. Besides, the growth was 90% in assay [13]; 102% in assay [14]; 101% in assay [15]; 78.5% in [16]; 74.9% in [17]; 85.6% in assay [18]. In assay [19], the growth is 83.1%.

Consider `CCC(NC(c1cc2cccc3ccc4cccc1c4c32)c1nnnn1C(C)(C)C)C1CCCCC1` (configuration not stated), for which the growth in assay [1] is 38.4%; in assay [2], 69.4%; in assay [3], 75.6%; in [4], 68.9%; in assay [5], 45.8%; in assay [6], 6.39% (active). Besides, the growth is 49.6% in [7]; 47.6% in assay [8]; 80.3% in assay [9]; 92.1% in assay [11]; 80.8% in assay [12]; 72.1% in [13]. Also, the growth in assay [14] was 80.6%; in assay [15] it was 54.5%; in assay [16], 63.1%; in assay [18], 58.1%; in assay [19], 47.2%.

Turning to `COc1ccc2[nH]cc(-c3csc4nc(-c5ccccc5)cn34)c2c1`, the growth is 11.3% in [1]; -8.92% (active) in assay [2]; 23.6% in assay [4]; 13.6% in [20]; 19.4% in assay [5]; 47.2% in assay [6]. In addition, the growth was 32.4% in assay [7]; -2.73% (active) in assay [8]; 73.8% in [9]; -5.6% (active) in [10]; 35.8% in [11]; 40.2% in assay [12]. For the same compound, the growth in assay [13] is 33.2%; in assay [14] it was 75.6%; in [15] it was 38.6%; in assay [16], 26.3%; in assay [17] it was -19.7% (active); in assay [18], 16.2%.

For the origin of these results see PubChem BioAssay (NCI).
